Measured values taken from PubChem BioAssay (Tox21).
Records with an inconclusive call do not appear. A call without a number means that no potency is given here. Calls of active or inactive are those of the source. Unless noted, calls follow the shape of the dose curve; as a rule, active = well fitted curve in the direction sought with a large enough effect in the repeat runs; inconclusive = weak or mixed curves; inactive = no such curve, though single readings can be large; an effect the other way counts as inactive or inconclusive.

Experiments:
[1] = target: Aryl hydrocarbon receptor (Homo sapiens) (UniProt P35869); test: qHTS assay to identify small molecule that activate the aryl hydrocarbon receptor (AhR) signaling pathway (AID 743085); also: nearly all actives have a fitted effect of over 15% in size; also: potency is read from the fitted curve at half-maximal effect;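 as to activation: HG2L7.5c1 human HepG2 liver cells with stably integrated DRE-driven firefly reporter; series mostly up to about 70 µM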
Outline: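 24 h compound exposure, 37C, HepG2-derived HG2L7.5c1 cells with DRE-responsive luciferase. Readouts: fluorescence viability, then luminescence at room temperature after 30 min.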

[2] = qHTS assay to identify small molecule that activate the aryl hydrocarbon receptor (AhR) signaling pathway - cell viability counter screen (AID 743086);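 also: HepG2 liver cells carrying the AhR DRE luciferase reporter; series mostly up to about 70 µM; nearly all actives have a fitted effect of over 45% in size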
Outline: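 HepG2-AhR-luc (HG2L7.5c1) cells, 4000/well, were preincubated 5 h at 37C, exposed to compound in qHTS format for 24 hr at 37C, then given CellTiter-Fluor for 30 min; viability was read as fluorescence in the reporter wells.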

[3] = target: Peroxisome proliferator-activated receptor gamma (Homo sapiens) (UniProt P37231); test: qHTS assay to identify small molecule agonists of the peroxisome proliferator-activated receptor gamma (PPARg) signaling pathway (AID 743094; active = well fitted activation curve with a large enough effect in the signal ratio in the repeat runs, not every such curve was filed as active; the % refers to the signal ratio)
Outline: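 Cell-based bla reporter, HEK293H background, PPARg-driven UAS. Pre-incubation 5 h, 37C, 5% CO2. Compound 17 h, 37C. Substrate 1 h RT; fluorescence.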

[4] = target: Peroxisome proliferator-activated receptor gamma (Homo sapiens) (UniProt P37231); test: qHTS assay to identify small molecule antagonists of the peroxisome proliferator-activated receptor gamma (PPARg) signaling pathway (AID 743191; calls by dose curve; also: series mostly up to about 63 µM; nearly all actives have a fitted effect of over 30% in size)
Outline: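 GeneBLAzer PPARg UAS-bla HEK293H cells carrying a UAS-driven beta-lactamase reporter were plated at 3000 cells/well, preincubated 5 h at 37C, then given compound for 17 h at 37C; LiveBLAzer B/G FRET substrate was read after 1 h at room temperature.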

[5] = qHTS assay to identify small molecule antagonists of the peroxisome proliferator-activated receptor gamma (PPARg) signaling pathway - cell viability counter screen (AID 743194); also: nearly all actives have a fitted effect of over 55% in size
Outline: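 PPARg-UAS-bla HEK293H cells were plated, rested 5 h at 37 C, then treated with compounds plus rosiglitazone (50 nM final) for 17 h at 37 C; viability was then read by CellTiter-Glo luminescence after 30 min at room temperature.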

[6] = qHTS assay for small molecule agonists of the antioxidant response element (ARE) signaling pathway (AID 743202; active = well fitted activation curve with a large enough effect in the signal ratio in the repeat runs, not every such curve was filed as active; the % refers to the signal ratio)
Outline: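 Following a 16 h, 37 C exposure of reporter HepG2 cells (ARE-driven beta-lactamase, 2,000 cells/well) to compounds, FRET substrate was applied for 2 h at room temperature and fluorescence intensity recorded.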

[7] = qHTS assay for small molecule agonists of the antioxidant response element (ARE) signaling pathway - cell viability counter screen (AID 743203; calls by dose curve; also: nearly all actives have a fitted effect of over 55% in size)
Outline: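 Measured in the same wells as the beta-lactamase ARE reporter, this read-out is CellTiter-Glo luminescence from HepG2 ARE-bla cells given compounds for 16 hrs.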

[8] = qHTS assay for small molecule activators of the heat shock response signaling pathway - cell viability counter screen (AID 743209); also: nearly all actives have a fitted effect of over 50% in size
Outline: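 Same-well multiplex: after 2.5 h room-temperature incubation with LiveBLAzer B/G substrate and fluorescence reading, CellTiter-Glo reagent was added to HSE-bla HeLa cells that had received compound for 5 h at 37 C; luminescence read after 30 min.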

[9] = qHTS assay for small molecule activators of the heat shock response signaling pathway (AID 743210; active = well fitted activation curve with a large enough effect in the signal ratio in the repeat runs, with a control signal flat, not every such curve was filed as active; the % refers to the signal ratio; also: series mostly up to about 63 µM)
Outline: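 Heat shock element–beta-lactamase HeLa reporter cells; qHTS with compounds for 5 h at 37 C; detection by FRET substrate fluorescence after 2.5 h at RT.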

[10] = qHTS assay to identify small molecule agonists of the peroxisome proliferator-activated receptor delta (PPARd) signaling pathway - cell viability counter screen (AID 743211); also: nearly all actives have a fitted effect of over 55% in size
Outline: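 Luminescent ATP viability assay (CellTiter-Glo, 30 min RT) in UAS-bla HEK293H cells carrying the PPAR delta reporter construct, 3000 cells/well, after a 17 h compound treatment at 37 C.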

Chain of Aryl hydrocarbon receptor (Homo sapiens) (P35869 whole entry, looked up): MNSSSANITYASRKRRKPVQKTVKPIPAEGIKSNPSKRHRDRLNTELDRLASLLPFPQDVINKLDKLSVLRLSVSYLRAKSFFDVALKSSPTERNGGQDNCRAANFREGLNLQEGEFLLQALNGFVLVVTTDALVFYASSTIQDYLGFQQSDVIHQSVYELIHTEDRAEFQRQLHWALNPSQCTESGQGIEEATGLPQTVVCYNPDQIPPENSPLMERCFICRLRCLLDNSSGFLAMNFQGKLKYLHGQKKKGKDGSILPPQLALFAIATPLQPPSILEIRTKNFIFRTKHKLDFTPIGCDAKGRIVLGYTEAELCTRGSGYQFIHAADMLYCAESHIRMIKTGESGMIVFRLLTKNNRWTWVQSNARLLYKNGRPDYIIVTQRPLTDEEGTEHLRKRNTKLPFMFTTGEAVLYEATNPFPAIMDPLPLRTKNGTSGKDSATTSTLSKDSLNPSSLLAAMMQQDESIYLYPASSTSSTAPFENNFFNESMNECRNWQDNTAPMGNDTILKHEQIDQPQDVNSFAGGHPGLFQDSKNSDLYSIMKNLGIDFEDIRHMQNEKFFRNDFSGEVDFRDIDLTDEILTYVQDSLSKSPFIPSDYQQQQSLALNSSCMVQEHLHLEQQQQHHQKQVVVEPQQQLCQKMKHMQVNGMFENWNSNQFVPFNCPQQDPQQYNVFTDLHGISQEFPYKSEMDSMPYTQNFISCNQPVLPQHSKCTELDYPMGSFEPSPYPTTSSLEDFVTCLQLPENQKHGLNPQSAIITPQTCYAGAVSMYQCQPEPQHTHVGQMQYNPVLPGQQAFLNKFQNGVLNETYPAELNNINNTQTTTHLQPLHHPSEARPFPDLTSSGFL
Chain of Peroxisome proliferator-activated receptor gamma (Homo sapiens) (P37231 whole entry, looked up): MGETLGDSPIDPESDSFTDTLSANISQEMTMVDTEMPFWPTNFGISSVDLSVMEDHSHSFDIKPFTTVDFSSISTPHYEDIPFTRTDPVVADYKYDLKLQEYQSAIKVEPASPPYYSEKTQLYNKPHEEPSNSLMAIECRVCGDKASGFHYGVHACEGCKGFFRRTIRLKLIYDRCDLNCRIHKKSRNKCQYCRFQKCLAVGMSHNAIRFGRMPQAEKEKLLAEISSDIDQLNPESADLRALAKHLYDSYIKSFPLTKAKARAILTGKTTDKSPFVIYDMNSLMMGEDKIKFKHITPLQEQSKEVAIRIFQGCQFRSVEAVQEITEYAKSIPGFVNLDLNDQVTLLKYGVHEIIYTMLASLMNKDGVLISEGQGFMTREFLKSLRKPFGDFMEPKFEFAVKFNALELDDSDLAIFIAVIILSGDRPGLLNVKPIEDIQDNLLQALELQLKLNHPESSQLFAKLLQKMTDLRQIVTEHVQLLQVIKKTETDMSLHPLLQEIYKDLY

Row | SMILES | Potency [1] | Potency [2] | outcome [3] | Potency [4] | Potency [5] | Potency [6] | Potency [7] | Potency [8] | Potency [9] | Potency [10]
1 | CC(C)N=C=NC(C)C | inactive | inactive | inactive | inactive | inactive | inactive | inactive | inactive | inactive | 
2 | CC(C)(C)C1(CCc2ccc(Cl)cc2)CO1 (configuration not stated) | inactive | inactive | inactive | inactive | inactive | inactive | inactive | inactive | inactive | inactive
3 | O=C(O)c1cc(Cl)cc(Cl)c1O | inactive | inactive | inactive | inactive | inactive | inactive | inactive | inactive | inactive | inactive
4 | CCCCCCOC(=O)CCCCC | inactive | inactive | inactive | inactive | inactive | inactive | inactive | inactive | inactive | 
5 | C=CCOC(=O)COCCC(C)C | inactive | inactive | inactive | inactive | inactive | inactive | inactive | inactive | inactive | inactive
6 | Cc1cn([C@H]2C[C@H](F)[C@@H](CO)O2)c(=O)[nH]c1=O | inactive | inactive | inactive | inactive | inactive | inactive | inactive | inactive | inactive | inactive
7 | CC(C)c1ccc(C#N)cc1 | inactive | inactive | inactive | inactive | inactive | inactive | inactive | inactive | inactive | inactive
8 | Cc1ccc(Cl)cc1N | inactive | inactive | inactive | inactive | inactive | inactive | inactive | inactive | inactive | inactive
9 | CC[C@@H](CO)NCCN[C@@H](CC)CO | inactive | inactive | inactive | inactive | inactive | inactive | inactive | inactive | inactive | inactive
10 | O=C(O)CCCc1c[nH]c2ccccc12 | inactive | inactive | inactive | inactive | inactive | inactive | inactive | inactive | inactive | inactive
11 | O=c1[nH]c2cc(C(F)(F)F)c(N3CCOCC3)cc2n(CP(=O)(O)O)c1=O | inactive | inactive | inactive | inactive | inactive | inactive | inactive | inactive | inactive | inactive
12 | COc1ccc(-n2nc(C(F)F)cc2-c2ccc(S(C)=O)cc2)cc1 (configuration not stated) | inactive | inactive | inactive | inactive | inactive | inactive | inactive | inactive |  | 
13 | CCN(CC)CCOC(=O)C(c1ccccc1)c1ccccc1 | inactive | inactive | inactive | inactive | inactive | inactive | inactive | inactive | inactive | 
14 | CC1CCCC(=O)C1=O (configuration not stated) | inactive | inactive | inactive | inactive | inactive | inactive | inactive |  | inactive | inactive
15 | O=C(c1ccccc1)c1ccc(O)cc1 | inactive | inactive | inactive | inactive | inactive |  | inactive | inactive | inactive | inactive
16 | C=CC(=O)O | inactive | inactive | inactive | inactive | inactive |  | inactive |  |  | inactive
17 | O=C1NC(=O)c2cccc3cccc1c23 | 21.7 µM (active) | inactive | inactive | inactive | inactive |  | inactive | inactive | inactive | inactive
18 | O=C(Oc1ccccc1)c1ccc2ccccc2c1O | inactive | inactive | inactive | inactive |  | inactive | inactive | inactive | inactive | inactive
19 | NC(=O)CCCCC(N)=O | inactive | inactive | inactive | inactive | inactive |  | inactive | inactive | inactive | inactive
20 | CC1C(C)(C)C2=C(C(=O)CCC2)C1(C)C (configuration not stated) | inactive | inactive | inactive | inactive | inactive |  | inactive | inactive | inactive | 
21 | CCCCC[C@H](O)/C=C/[C@H]1[C@H](O)CC(=O)[C@@H]1C/C=C\CCCC(=O)O | inactive | inactive | inactive | inactive | inactive |  | inactive | inactive | inactive | inactive
22 | COc1cc(S(=O)(=O)Nc2ccccc2)c(OC)cc1N | inactive | inactive | inactive | inactive | inactive |  |  | inactive | inactive | inactive
23 | c1ccc(CCCc2ccncc2)cc1 | inactive | inactive | inactive | inactive | inactive |  | inactive |  |  | inactive
24 | CC1=C2[C@@H]([C@H](C)CC[C@H]2/C=C(\C)C(=O)O)[C@H](O)C1 | inactive | inactive | inactive |  | inactive | inactive | inactive | inactive |  | 
25 | CS(=O)(=O)c1ccc([C@@H](C[C@H]2CCC(=O)C2)C(=O)Nc2cnccn2)cc1Cl | inactive | inactive | inactive | inactive | inactive |  | inactive | inactive |  | 
26 | COC(=O)c1sccc1S(N)(=O)=O | inactive | inactive | inactive | inactive | inactive |  | inactive | inactive | inactive | inactive
